From PubChem BioAssay (NCATS) come the findings set out here.

Records with an inconclusive call do not appear. Active and inactive are the calls of the source. Calls follow the shape of the dose curve; as a rule, active = well fitted inhibition curve with a large enough effect; inconclusive = small, poorly fitted or top-dose-only effect; inactive = flat fitted curve, though single readings scatter.

Test in all cases: qHTS profiling for inhibitors of Plasmodium falciparum proliferation (AID 504749); also: nearly all actives have a fitted effect of over 60% in size
Settings in all cases: P. falciparum in erythrocytes, SYBR Green DNA, 72 h; series mostly up to 28.7 µM
For orientation: Quantitative high-throughput screening tests each substance at several concentrations.

Test [1] concerns DIV17. In a few lines:
(§1)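 Fluorescence of SYBR Green-bound parasite DNA, read at 485/535 nm, served as the growth measure. Infected erythrocytes were cultured with compound 72 h; artemisinin (0.29 uM) and DMSO wells defined the normalization range.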

Test [2] concerns DIV30. In short, it runs like this: as §1
Test [3] relates to Dd2. In short, it runs like this:
as §1

Test [4] has as its system ECU. In short, it runs like this: as §1
Test [5] relates to FAB9. In a few lines: as §1
In test [6] the test system is GB4. In short, it runs like this: as §1
In test [7] the test system is HB3. In a few lines: as §1
In test [8] the test system is ICS. In short, it runs like this: as §1
For test [9], the system named is JCK. In a few lines:
as §1

The subject of test [10] is N140. In short, it runs like this:
as §1
Potency is read from the fitted curve at half-maximal effect.

For the molecule `CC(C)[C@H](N)C(=O)OCCOCn1cnc2c(=O)[nH]c(N)nc21`, the Potency entry in test [1], in test [2], in test [3], in test [4], in test [5] and in [6] was “inactive” in each case. The Potency entry in [7], in test [8], in [9] and in test [10] was “inactive” each time.
Regarding `CNC[C@@H](O)[C@@H](O)[C@H](O)[C@H](O)CO`, the Potency entry in [1], in [2], in [3], in [4], in test [5] and in [6] was “inactive” throughout. In addition, the Potency entry in test [7], in [8], in test [9] and in [10] was “inactive” each time.
For `O=C(CS(=O)Cc1ccco1)NCC=CCOc1cc(CN2CCCCC2)ccn1` (configuration not stated), the Potency result in [1], in [2], in test [3], in test [4], in test [5] and in test [6] was “inactive” in each case. The Potency entry in test [7], in [8], in test [9] and in [10] was “inactive” in each case.
`Cc1nc2n(c(=O)c1CCN1CCC(c3noc4cc(F)ccc34)CC1)CCCC2`: the Potency entry in [1], in test [2], in test [3], in test [4], in [5] and in [6] was “inactive” in each case. Also, the Potency entry in test [7], in test [9] and in [10] was “inactive” each time. In addition, in [8], the Potency is 12.6 µM (active).
Take `CCCCCCCCCCCCCCCCCCCCCCO`: the Potency entry in test [1], in [2], in [3], in test [4], in test [5] and in [6] was “inactive” each time. The Potency result in test [7], in test [8], in test [9] and in [10] was “inactive” throughout.
On to `CCOC(=O)c1c(C)n(C)c2ccc(O)cc12`, for which the Potency entry in [1], in test [2], in test [3], in test [4], in [5] and in test [6] was “inactive” in each case. In addition, the Potency result in test [7], in [8] and in test [9] was “inactive” in each case.
`C[C@]12CCC(=O)C=C1CC[C@@H]1[C@H]2[C@@H](O)C[C@@]2(C)[C@H]1CC[C@]2(O)C(=O)CO`: the Potency entry in test [1], in test [2], in [3], in [4], in test [5] and in test [6] was “inactive” in each case. Besides, the Potency entry in [7], in [8], in test [9] and in test [10] was “inactive” in each case.
Turning to `Cc1ccc(NC(=O)c2ccc(CN3CCN(C)CC3)cc2)cc1Nc1nccc(-c2cccnc2)n1`, the Potency in test [1] is 15.1 µM (active); in test [2], 12 µM (active); in [3], 10 µM (active); in test [4] it was 8.91 µM (active); in test [6] it was 15.1 µM (active); in test [8] it was 11.2 µM (active). The Potency in [10] is 8.91 µM (active).
With `Cc1ccc(C)c(OCCCC(C)(C)C(=O)O)c1`, the Potency entry in test [1], in test [2], in [3], in test [4], in test [5] and in test [6] was “inactive” each time. Also, the Potency result in [7], in [8], in test [9] and in [10] was “inactive” throughout.
`COc1cc2c(cc1OC)C1CC(=O)C(CC(C)C)CN1CC2` (configuration not stated): the Potency entry in test [1], in test [2], in [3], in [4], in [5] and in [6] was “inactive” in each case. For the same molecule, the Potency entry in test [7], in test [8], in test [9] and in test [10] was “inactive” in each case.
Regarding `O=C(O)c1cccc(-c2noc(-c3ccccc3F)n2)c1`, the Potency entry in test [1], in [2], in test [3], in test [4], in test [5] and in test [6] was “inactive” in each case. Further, the Potency result in test [7], in test [8], in test [9] and in [10] was “inactive” in each case.
Take `CC(C)c1ccc2oc3nc(N)c(C(=O)O)cc3c(=O)c2c1`: the Potency entry in test [1], in test [2], in test [3], in test [5], in test [6] and in test [7] was “inactive” throughout. Moreover, the Potency entry in [8], in test [9] and in test [10] was “inactive” in each case.
As for `Cn1c(NCCN(CCO)CCCc2ccc([N+](=O)[O-])cc2)cc(=O)n(C)c1=O`, the Potency entry in test [1], in test [2], in test [3], in test [4], in test [5] and in [6] was “inactive” each time. The Potency result in test [7], in test [8], in test [9] and in [10] was “inactive” each time.
Consider `CC(S)C(=O)NCC(=O)O` (configuration not stated), for which the Potency result in test [1], in [2], in test [3], in test [4], in test [5] and in [6] was “inactive” in each case. The Potency result in [7], in test [8], in [9] and in test [10] was “inactive” each time.
In the case of `COc1ccc2cc([C@H](C)C(=O)O)ccc2c1`, the Potency result in test [1], in test [2], in [3], in test [4], in [5] and in test [6] was “inactive” each time. In addition, the Potency entry in test [7], in [9] and in [10] was “inactive” in each case.
As to `CCOc1cc(CC(=O)N[C@@H](CC(C)C)c2ccccc2N2CCCCC2)ccc1C(=O)O`, the Potency result in test [1], in [2], in [3], in test [4], in test [5] and in [6] was “inactive” throughout. Further, the Potency entry in test [7], in test [8], in test [9] and in [10] was “inactive” each time.
In the case of `Cc1cc2c(s1)Nc1ccccc1N=C2N1CCN(C)CC1`, the Potency entry in test [1], in [2], in test [3], in test [4], in [5] and in test [7] was “inactive” in each case. Moreover, the Potency result in test [8], in [9] and in test [10] was “inactive” in each case.
`Oc1ccc(OCc2ccccc2)cc1`: the Potency result in test [1], in test [2], in [3], in test [4], in test [5] and in test [6] was “inactive” throughout. Besides, the Potency entry in test [7], in test [9] and in test [10] was “inactive” each time.
For `O=C(NCCO[N+](=O)[O-])c1cccnc1`, the Potency entry in [1], in test [2], in [3], in test [4], in test [5] and in test [6] was “inactive” each time. Further, the Potency entry in test [7], in test [8], in [9] and in test [10] was “inactive” throughout.
Turning to `Cc1cccc(C)c1OCC(=O)N[C@@H](Cc1ccccc1)[C@@H](O)C[C@H](Cc1ccccc1)NC(=O)[C@H](C(C)C)N1CCCNC1=O`, the Potency in test [1] is 1.9 µM (active); in test [2], 1.9 µM (active); in test [3] it was 10 µM (active); in test [4], 1 µM (active); in [5], 11.2 µM (active); in test [6], 3.79 µM (active). In addition, the Potency is 7.94 µM (active) in test [7], 0.891 µM (active) in test [8], 7.94 µM (active) in [9] and 0.708 µM (active) in test [10].
`CNC[C@H](O)c1ccc(O)c(O)c1`: the Potency result in test [1], in test [2], in test [3], in [4], in test [5] and in test [6] was “inactive” in each case. For the same molecule, the Potency entry in test [7], in [8], in [9] and in test [10] was “inactive” throughout.
